An excerpt weighted towards active compounds, which were near 2.8% of everything screened.
B2AR arrestin: recruits beta-arrestin to the human beta2-adrenergic receptor. P07550. beta-arrestin recruitment to beta2AR, cell-based reporter. Potency, µM (titrated, usually from 46.1 µM), hits mostly activators. actives 0.02% (n = 330,000); active means well fitted activation curve with a large enough effect; inconclusive means small, poorly fitted or top-dose-only effect; further: nearly all actives have a fitted effect of over 65% in size
DRD3 antagonist: D3 dopamine receptor (human) antagonism; max response, negative = inhibition, %; actives 2.5% (n = 360,000); D3R cells, DiscoveRx beta-arrestin luminescence, antagonist mode; hits give low values; in the data active means max response below about -50%; inconclusive means no clear call, values can overlap the other calls
Target sequence (P35462 whole entry, looked up): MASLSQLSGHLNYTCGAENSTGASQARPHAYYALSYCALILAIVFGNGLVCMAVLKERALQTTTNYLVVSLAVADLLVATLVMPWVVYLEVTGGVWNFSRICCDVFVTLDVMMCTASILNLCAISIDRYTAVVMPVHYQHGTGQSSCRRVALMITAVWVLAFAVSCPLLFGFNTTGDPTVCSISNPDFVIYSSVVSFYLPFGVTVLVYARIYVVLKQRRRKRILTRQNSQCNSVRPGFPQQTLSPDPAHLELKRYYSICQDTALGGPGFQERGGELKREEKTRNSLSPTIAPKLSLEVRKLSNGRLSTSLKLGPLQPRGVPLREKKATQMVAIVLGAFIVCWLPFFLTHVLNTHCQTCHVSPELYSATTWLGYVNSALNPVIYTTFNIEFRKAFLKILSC
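Cells plated overnight at 1500 cells/well, then exposed to library compounds with dopamine controls for 90 minutes at 37 degrees C. DiscoveRx reagent added for 30–60 minutes at room temperature; luminescence read, quantitative HTS format.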
Giardia kill: Giardia lamblia killing; Giardia lamblia trophozoite viability; actives 0.15% (n = 340,000); activity change, % at 7.66 µM, hits read low; in the data active means activity change below about -80%; inconclusive means between about -30% and that limit;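 further: parasites exposed to compound for two days anaerobically before the ATP read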
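ATP-content bioluminescence gauges trophozoite survival. Cells (100/well) receive compound and incubate anaerobically for 48 hrs at 37 deg C; detection reagent follows for 15-30 min at room temperature.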
D3 ag: activates the human D3 dopamine receptor; P35462; AID 652048; max activation, %; actives 0.58% (n = 410,000); D3R DiscoveRx beta-arrestin cells, luminescence, 90 min; in the data active means max activation above about 30%
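Agonist mode: compounds and dopamine controls were applied to plated cells for 90 min at 37 degrees C after an overnight attachment at 1500 cells/well. Luminescent read-out followed 30 - 60 minutes at room temperature with DiscoveRx detection reagent.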
Each line names hits and unclear results; the compound was inactive in the other large screens.

O=C(CCN1CCN(c2ccc(Cl)cc2)CC1)Nc1nccs1	DRD3 antagonist -66
COc1cc(C(=O)NC2CC3CCCC(C2)N3Cc2ccccc2)cc(OC)c1OC (stereo unspecified)	DRD3 antagonist -95
O=c1c([N+](=O)[O-])c(NCCN2CCCCCC2)c2ccccc2n1-c1ccccc1	DRD3 antagonist -98
CCN1CCN(Cc2cccc(Oc3ccccc3)c2)CC1	DRD3 antagonist -52
Cc1nc(N2CCN(Cc3ccccc3)CC2)nc2c1C(=O)CC(C)C2 (stereo unspecified)	DRD3 antagonist -60.3
O=C(NCCN1CCC(n2c(=O)[nH]c3ccccc32)CC1)c1cccc(Cl)c1	DRD3 antagonist -98.2 (no result: B2AR arrestin, Giardia kill)
CCOC(=O)c1sc2ccccc2c1S(=O)(=O)Nc1ccc(N(C)C)cc1	none (no result: B2AR arrestin, DRD3 antagonist, Giardia kill)
Cc1cc(C)cc(NC(=O)NCCn2nnc3cc(S(=O)(=O)N(C)C)ccc32)c1	none (no result: B2AR arrestin, DRD3 antagonist, Giardia kill)
O=C(CCC(=O)N1CCOc2ccc(Cl)cc21)NCCCN1CCN(Cc2ccccc2)CC1	DRD3 antagonist -60
COc1ccc(CCNc2ncnc3c2cnn3-c2ccc(C)c(Cl)c2)cc1	D3 ag 30 (no result: B2AR arrestin, DRD3 antagonist, Giardia kill)
CCOC(=O)N1CCN(C(=O)c2ccc3c(=O)n(Cc4ccc(Cl)cc4)c(=S)[nH]c3c2)CC1	none
CN1CCc2c(sc3c2C(=O)NC(c2ccc4c(c2)OCO4)N3)C1 (stereo unspecified)	DRD3 antagonist -126.1
COc1ccc(-n2ncc3c2ncn2nc(COc4ccc(Cl)cc4)nc32)cc1	none (no result: B2AR arrestin, DRD3 antagonist, Giardia kill)
OC(COCc1cccs1)CN1CCN(c2ccccc2Cl)CC1 (stereo unspecified)	DRD3 antagonist -69
CCCCC(=O)NNC(=S)NC(=O)CCC	DRD3 antagonist -58
C=C1C(=O)c2sccc2C(c2ccc(OC)c(OC)c2)C1COC(C)=O (stereo unspecified)	DRD3 antagonist -116 (no result: B2AR arrestin)
Cc1ccc(C(=O)N/C(=C/c2ccc(N(C)C)cc2)C(=O)NCC2CCCO2)cc1 (stereo unspecified)	D3 ag 35
CCc1nc2c(OCCC3CCCCC3)cccn2c1N(C)C(=O)c1ccccc1F	DRD3 antagonist -57 (no result: B2AR arrestin, Giardia kill)
O=C(Nc1cc2c(cc1C(=O)c1cccc(Br)c1)OCCO2)c1ccccc1F	none (no result: B2AR arrestin, DRD3 antagonist, Giardia kill)
COc1ccc(-c2ccc(OC)c(C3C4C=CCCC4(C)C(=O)N3Cc3ccccc3)c2)cc1OC (stereo unspecified)	none (no result: B2AR arrestin, DRD3 antagonist, D3 ag)
COc1nc2ccccc2cc1-c1noc(-c2cccnc2)n1	none (no result: DRD3 antagonist, Giardia kill, D3 ag)
O=C(Nc1nc(-c2ccccn2)cs1)c1cc(S(=O)(=O)N2CCOCC2)ccc1F	DRD3 antagonist -77
O=C(NCc1ccc(Cl)cc1)C1C2C=CC3(CN(Cc4cccnc4)C(=O)C13)O2 (stereo unspecified)	none
COc1ccc(-c2nc(Cn3c(SCc4cccc(F)c4)nc4cccnc43)c(C)o2)cc1	none (no result: B2AR arrestin, DRD3 antagonist, Giardia kill)
CC1CN(Cc2c(O)ccc3c2oc(=O)c2ccccc23)CC(C)O1 (stereo unspecified)	DRD3 antagonist -66
COC(=O)C[C@H]1c2cc(C(F)(F)F)ccc2S(=O)(=O)N1Cc1ccc(OC)cc1	D3 ag 48 (no result: B2AR arrestin)
COc1ccc(/C=C(/C#N)c2nc(-c3ccc(-c4ccccc4)cc3)cs2)cc1OC	none (no result: B2AR arrestin, DRD3 antagonist, Giardia kill)
COc1cc(/C=C/C(=O)O[C@H]2CC[C@]34C[C@]35CC[C@]3(C)[C@@H]([C@H](C)CCC=C(C)C)CC[C@@]3(C)[C@@H]5CC[C@H]4C2(C)C)ccc1O	none (no result: B2AR arrestin, DRD3 antagonist, Giardia kill)
CC(=O)Nc1ccc(S(=O)(=O)N2CCC(c3nc4ccc(C)cc4[nH]3)CC2)cc1	DRD3 antagonist -92
O=C(NCCN1CCC(n2c(=O)[nH]c3ccccc32)CC1)C(c1ccccc1)c1ccccc1	DRD3 antagonist -78.3 (no result: B2AR arrestin, Giardia kill)
CC(=NNC(=S)Nc1ccccc1)c1ccccn1	none (no result: B2AR arrestin, Giardia kill)
Cc1cccc(N(C)c2nc3ccc(C(=O)c4ccccc4)cc3n3c(C)nnc23)c1	none (no result: B2AR arrestin, DRD3 antagonist, Giardia kill)
COc1ccc(-c2cc(C(=O)N/N=C/c3cc(OC)c(OC)cc3OC)c3ccccc3n2)cc1	none (no result: B2AR arrestin)
CCCCCCn1c2c(c(=N)c3c1CCC3)CCC2	none
N#C/C(=C\c1ccc([N+](=O)[O-])o1)c1nc2ccccc2[nH]1	D3 ag 45
CC(C)N(CCCNC(=O)c1ccc(CS(=O)(=O)c2c(Cl)cccc2Cl)o1)Cc1ccccc1	DRD3 antagonist -56
Cc1ccc(C(=O)N2CC(=O)Nc3ccc(Br)cc3C2c2ccc(F)cc2)cc1C (stereo unspecified)	none (no result: B2AR arrestin, DRD3 antagonist, Giardia kill)
COc1ccc(CC(C)N2CCN(c3ccccc3)CC2)cc1OC (stereo unspecified)	DRD3 antagonist -147
CC(C)c1ccc(S(=O)(=O)c2nnn3c2nc(N2CCOCC2)c2sccc23)cc1	none (no result: B2AR arrestin, DRD3 antagonist, Giardia kill)
COc1ccccc1OCCCCN1CCCCC1	DRD3 antagonist inconclusive
O=C(Oc1c(CN2CCOCC2)cc(Cl)c2cccnc12)c1ccccc1Br	B2AR arrestin inconclusive, DRD3 antagonist -80

Screens (PubChem BioAssay)
